Screening data: PubChem, several laboratories
MITF TRPM1 HTS: increases MITF-driven TRPM1 promoter luciferase signal; 300,000 tested, 0.75% active; SK-MEL-5 TRPM1-promoter luciferase, 24 h; % of positive control, neutral wells = 0; activation, % at 12.5 µM; AID 588334;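 active = mean activation of at least 80% with every replicate also reaching 80%; inconclusive = mean reaches 80% but some replicate falls short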
Wnt act: Wnt/beta-catenin pathway activation | Wnt/beta-catenin reporter cell assay, activator, plate reader | activation, % at 9.35 µM | 300,000 tested, 1.2% active | AID 743398; in the data active = activation above about 30%, passing the limit was not always enough; inconclusive = no clear call, values can overlap the other calls
FXN GAA850 act: activators of GAA850 frataxin (FXN) promoter. HEK293 lucGAA850 FXN promoter luciferase reporter, 24 h; percent of 10 µM SAHA response. activation, % at 6 µM. 360,000 tested, 0.56% active;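 active = activation above the average of all compounds screened plus 3 SD, cutoff fixed separately per campaign, cut at about 7.5% in these data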
esBAF inh: inhibitors of esBAF chromatin remodeling in mouse ES cells; reporter increase, % at 12.5 µM; 350,000 tested, 2% active; Bmi1-luciferase knock-in reporter, 24 h; 100% = twice the neutral-well signal; in the data active = activation above about 40%; inconclusive = no clear call, values can overlap the other calls;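 also: a rise in the Bmi1 reporter signal indicates esBAF inhibition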
Numbers stand for hits; 0 = inactive; ? = inconclusive; - = not tested or not shown. This is a sample that favours compounds with a hit; in the whole collection about 2.8% have one here.

SMILES | MITF TRPM1 HTS | Wnt act | FXN GAA850 act | esBAF inh
O=C(N[C@H]1CC1c1ccccc1)c1ccc([N+](=O)[O-])cc1 (stereo partly specified) | 0 | 35 | 0 | -
COc1ccccc1/C=C/C=N/n1c(-c2ccccn2)n[nH]c1=S | ? | 0 | 0 | 55.8
COCC(=O)N1CC[C@H]2[C@H](CO)Nc3ccc(C#Cc4ccccc4)cc3[C@H]21 | - | - | - | 0
Cc1ccccc1NC(=O)C1COc2ccccc2O1 (stereo unspecified) | 0 | 0 | 0 | 0
C=CCNC(=S)Nc1ccc2nc(C)c(C)nc2c1 | - | - | 0 | ?
Brc1ccccc1/C=N/Nc1ccc2ccccc2n1 | 0 | 0 | 0 | -
O=C(c1ccccn1)N1C[C@@H]2[C@H](c3ccccc31)[C@@H](CO)N2C(=O)CC1CC1 | - | - | - | 0
OCCCN=c1cc(-c2ccccc2)oc2ccc(Cl)cc12 | 0 | - | 0 | 72.3
Cn1ccnc1SCC(=O)Nc1ccc(Oc2ccccc2)cc1 | ? | 0 | 0 | 49.8
CC(C)NC(=O)N(C)C[C@H]1Oc2ccc(NC(=O)NC3CCCCC3)cc2CC(=O)N([C@H](C)CO)C[C@@H]1C | - | - | - | 0
Cc1cc(N2CCN(C(=O)c3ccco3)CC2)n2ncc(-c3ccccc3)c2n1 | - | 0 | 0 | 49.8
Cc1csc2c(=O)sc(NC(=O)c3ccc(F)cc3Cl)nc12 | - | 0 | 0 | 0
CCOC(=O)CNC(=S)N(Cc1ccccc1F)C1CCCCC1 | 0 | 0 | 0 | 0
Cc1oncc1C(=O)Nc1ccc2ccccc2c1 | 0 | 0 | 0 | 0
COc1ccc(C(=O)NC(=S)NC(C)(C)C)cc1Br | 0 | 0 | 0 | 58.9
CCOC(=O)c1cc(-c2ccccc2)nn1Cc1cc(C)no1 | 86.8 | 0 | 0 | 0
Cc1ccc2nc(-c3ccc(NC(=S)NCCC(C)C)cc3)sc2c1 | 0 | 49 | 0 | 0
COCC(=O)Nc1ccc2c(c1)C(=O)N(C)[C@@H]1CC[C@@H](CC(=O)NCc3ccccc3F)O[C@H]1CO2 | - | - | - | 0
Clc1ccc(CSc2ncnc3c2ncn3C2CCCCO2)cc1 (stereo unspecified) | 0 | 0 | 0 | 0
Cc1ccc(NC(=O)c2cc(C)nc3ccccc23)cc1 | - | 0 | 0 | 0
COc1cccc(-c2ccc3n(c2=O)C[C@H]2[C@H](CO)[C@@H](C(=O)NCCN4CCCCC4)N(C)[C@@H]32)c1 | - | - | - | 0
COc1ccccc1CNC(=O)c1cc(-c2ccccc2)nn1Cc1cc(C)no1 | 0 | 0 | 0 | 0
CCN(CC)S(=O)(=O)c1cccc(-c2nc3n(n2)Cc2ccccc2-3)c1 | 0 | 0 | 0 | 75
COc1ccccc1/C=C/C=N/n1c(-c2cc(C)[nH]n2)n[nH]c1=S | 0 | 0 | 0 | 0
Oc1ccc(Nc2nc(-c3cccnc3)cs2)cc1 | - | - | 9.0 | 0
SMILES | MITF TRPM1 HTS | Wnt act | FXN GAA850 act | esBAF inh
CO[C@@H]1CN(C)C(=O)c2ccc(NC(=O)c3ccccn3)cc2OC[C@@H](C)N(CC2CC2)C[C@H]1C | - | - | - | 0
CC(C)(C)n1cnc2cc(NCc3cccs3)ccc21 | 0 | 0 | 0 | 52
C[C@H](O)C#Cc1ccc2c(c1)O[C@@H](CN(C)C(=O)c1ccccc1)[C@@H](C)CN([C@@H](C)CO)S2(=O)=O | - | - | - | 0
O=C(CSc1nnc(-c2ccccn2)o1)Nc1ccccc1F | 0 | 37.3 | 0 | 0
Cc1noc(C)c1S(=O)(=O)Nc1ccc2c(c1)CC(=O)N([C@H](C)CO)C[C@H](C)[C@H](CN(C)S(=O)(=O)c1c(C)noc1C)O2 | - | - | - | 0
CC(=O)c1ccc(NC(=O)Nc2ccccc2)cc1 | 0 | - | 0 | 48.1
CCn1nc(C(=O)OCC(=O)NCC(C)C)c2ccccc2c1=O | 0 | 0 | 0 | -
CC(=O)Nc1ccc(NC(=O)c2sc3nc4n(c(=O)c3c2C)CCCCC4)cc1 | 0 | 0 | 0 | -
COc1cc(C)ccc1OCc1cc(C(=O)N(Cc2nccn2C)C(C)C)no1 | 0 | 0 | 0 | 94
COc1cccc(CC(=O)Nc2ccc3c(c2)OC2(CCCC2)O3)c1 | 0 | 0 | 0 | 42.2
C[C@H]1CN([C@@H](C)CO)C(=O)c2cccc(NS(=O)(=O)c3ccccc3)c2O[C@@H]1CN(C)C(=O)Nc1ccc2c(c1)OCO2 | - | - | - | 57
CCn1ncc(C(=O)Nc2cccc(Cl)c2)c1C | 0 | 0 | 0 | 53.4
Oc1ccc(-c2cn3ccccc3n2)cc1 | 0 | 38.5 | 0 | 0
Fc1cccc2sc(Nc3nc4cc5c(cc4s3)OCO5)nc12 | 0 | 0 | 0 | 96
COc1cc(SC)ccc1C(=O)Nc1ccncc1 | 0 | 0 | 0 | -
CCOC(=O)c1c(-c2cccs2)csc1NC(=O)CC(C)C | 0 | 0 | 0 | 0
Nc1nc(Cl)cc(-c2ccccc2)n1 | 0 | 0 | 0 | -
CN(c1nc(-c2ccccc2)cs1)C1CCS(=O)(=O)C1 (stereo unspecified) | 0 | 0 | 0 | 75
Cc1ccc(S(=O)(=O)N(C)C[C@@H]2Oc3ccc(NC(=O)CCCCCC(=O)Nc4ccccc4N)cc3CC(=O)N([C@H](C)CO)C[C@@H]2C)cc1 | - | - | - | 0
CC(C)(C)c1nnc(NC(=S)Nc2ccccc2)s1 | 0 | 0 | 0 | 75
COc1ccc(S(=O)(=O)Nc2cccc3c2O[C@@H](CN(C)CC2CC2)[C@H](C)CN([C@@H](C)CO)C3=O)cc1 | - | - | - | 0
Cc1cc2n(n1)C(c1ccco1)Nc1ccccc1-2 (stereo unspecified) | - | - | 0 | 0
O=C(Nc1ccccc1)c1ccc(-c2ccc(Br)cc2)o1 | - | 33.2 | 0 | 0
O=C(C[C@@H]1C=C[C@H](NS(=O)(=O)c2ccc(F)cc2)[C@@H](CO)O1)N1CCN(c2ccccc2)CC1 | - | - | - | 0
O=C(/C=C/Nc1ccc([N+](=O)[O-])cc1Br)c1cccc2ccccc12 | 115.4 | 48.4 | 0 | -
SMILES | MITF TRPM1 HTS | Wnt act | FXN GAA850 act | esBAF inh
Cn1cccc1C(=O)OCC(=O)c1cc2ccccc2o1 | 0 | 33.9 | 0 | 0
O=C(CN1CCOCC1)N[C@@H]1CC[C@H](CCn2cc(C3CCCCC3)nn2)O[C@@H]1CO | - | - | - | 0
COc1ccc2oc(C(=O)c3ccccc3)c(N)c2c1 | - | 74 | - | -
CC(=NNC(=S)Nc1ccccc1)c1ccccn1 | - | 0 | 0 | -
c1ccc(-n2ncc3c(N4CCCCC4)ncnc32)cc1 | 0 | 0 | 0 | 0
C[C@@H]1CN([C@@H](C)CO)C(=O)c2cccc(NC(=O)Nc3ccc4c(c3)OCO4)c2O[C@H]1CN(C)Cc1ccc(Cl)c(Cl)c1 | - | - | - | 55
C[C@@H]1CN([C@@H](C)CO)C(=O)c2cc(NS(C)(=O)=O)ccc2O[C@@H](C)CCCCO[C@@H]1CN(C)C(=O)CCC(F)(F)F | - | - | - | 0
CCOC(=O)N1CCC(NC(=O)c2oc3c(F)cccc3c2C)CC1 | 0 | 0 | 0 | 50
C[C@@H](C(=O)Nc1ccc2c(c1)OCCO2)n1nnc2ccccc2c1=O | 101 | 0 | 0 | 57
O=C(c1ccccc1)n1c2ccccc2c(=O)n1-c1ccccc1CCl | - | - | - | 87.1
O=C(OCC(=O)c1c[nH]c2ccccc12)C1=COCCO1 | 0 | 43.2 | 0 | 64.2
Cn1cccc1C(=O)OCC(=O)c1c[nH]c2ccccc12 | 112.3 | 0 | 0 | -
C[C@@H]1CN([C@@H](C)CO)S(=O)(=O)c2ccc(C#CC3CC3)cc2O[C@@H]1CN(C)C(=O)c1cccnc1 | - | - | - | 0
O=C(N[C@@H]1CC[C@@H](CCn2cc(-c3ccccn3)nn2)O[C@H]1CO)c1ccncc1 | - | - | - | 0
Brc1ccc(-c2cn3cccnc3n2)cc1 | - | - | 0 | ?
Cc1cccc(Nc2nc(-c3ccc(O)c(O)c3)cs2)n1 | - | 0 | 0 | 93
Cc1ccc(OCc2cc(C(=O)NCCc3cccnc3)no2)cc1C | 0 | 0 | 0 | 58
CN(C)c1ccc(/C=N/NC(=O)c2ccco2)cc1 | 0 | 42 | 0 | 0
